Assay outcomes as filed in PubChem.
Only some compounds are listed: those with a hit (about 5.5% of all), similar ones and a draw of the others.
RORg inh: qHTS for inhibitors of ROR gamma transcriptional activity. Nuclear receptor ROR-gamma (Mus musculus), P51450. AID 2551, 2010. 5.4% of 310,000 active. Drosophila S2 Gal4-RORgamma UAS-luciferase reporter, 20 h. Potency, µM (titrated, usually from 53.6 µM), without a hit: at the top dose activity change, negative = inhibition, actives largely listed as inhibitors; note: % is set by controls: 0 for no effect and ±100 for the full control effect; nearly all actives have a fitted effect of over 60% in size
Target sequence (P51450 whole entry, looked up, the tested form may be a part): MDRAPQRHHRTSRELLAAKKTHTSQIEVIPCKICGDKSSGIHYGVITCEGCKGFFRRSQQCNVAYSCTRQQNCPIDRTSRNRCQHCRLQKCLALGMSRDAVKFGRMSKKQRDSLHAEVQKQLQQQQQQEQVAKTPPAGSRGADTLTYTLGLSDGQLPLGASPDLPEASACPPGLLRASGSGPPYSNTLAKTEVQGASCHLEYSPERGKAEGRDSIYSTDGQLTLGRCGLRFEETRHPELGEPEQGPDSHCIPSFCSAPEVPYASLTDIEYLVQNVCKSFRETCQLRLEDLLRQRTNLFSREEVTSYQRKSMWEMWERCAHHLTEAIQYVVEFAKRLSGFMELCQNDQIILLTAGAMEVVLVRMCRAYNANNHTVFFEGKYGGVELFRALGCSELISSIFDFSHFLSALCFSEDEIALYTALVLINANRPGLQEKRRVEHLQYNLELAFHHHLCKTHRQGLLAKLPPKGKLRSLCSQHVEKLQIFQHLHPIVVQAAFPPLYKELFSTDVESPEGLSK
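Compounds are pin-transferred onto Drosophila Schneider cells expressing a copper-inducible Gal4–ROR gamma transactivation domain fusion. After 1 hr, copper sulfate is added to 700 uM final; luciferase is read 20 hr later.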
uPA generation: qHTS for Inhibitors of Cell Surface uPA Generation. 0.31% of 330,000 active. cell surface uPA generation assay, qHTS. Potency, µM (doses to about 38.3 µM), inactives show top-dose activity change, negative = inhibition, hits mostly inhibitors; active = well fitted inhibition curve with a large enough effect; inconclusive = small, poorly fitted or top-dose-only effect; inactive = no such curve, though single readings can be large or run the other way; tested in mouse RAW 264.7 cells; note: % is set by controls: 0 for no effect and ±100 for the full control effect; nearly all actives have a fitted effect of over 55% in size
a7 integrin act: qHTS for Activators of Integrin-Mediated Alleviation for Muscular Dystrophy; Potency, µM (series often up to 38.3 µM), inactives show at the highest dose activation, hits mostly activators; alpha7betagal myoblasts, beta-gal FDG fluorescence, 48 h; 0.064% of 350,000 active; AID 624291, 2012;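 note: 100% = response of the positive control SU9516; nearly all actives have a fitted effect of over 60% in size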
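Alpha7betagal+/- myoblasts (passage 13) were plated 16-24 hr, then exposed to compounds (1:260 dilution of DMSO stock) for 48 hours at 37C. After MPER lysis, β-galactosidase reporter activity was read as FDG fluorescence (ex 480/em 540) after 30 minutes.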
BCR signal inh: qHTS Assay to Find Inhibitors of Chronic Active B-Cell Receptor Signaling; 0.05% of 340,000 active; AID 493014, 2011; ABC-DLBCL IkBa-CBG/CBR reporter, luminescence ratio, 4 h; Potency, µM (titrated, usually from 46.1 µM), for the others: top-dose activity change, negative = inhibition, actives largely listed as inhibitors; active = well fitted inhibition curve with a large enough effect in the signal ratio, with a control signal flat, not every such curve was filed as active; inconclusive = small, poorly fitted or top-dose-only effect, or effect the other way, or a change in a side signal; the % refers to the signal ratio;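 note: plate controls were basal doxycycline-induced cells for no effect and cells given 10 µM MG132 for full effect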
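Cell line TMD8 (human ABC DLBCL), stably expressing tet-inducible CBG68-IkBa fusion and CBR; IMDM/0.5% FBS; cpd up to 46 uM; dox induction, 4 h, 37C/5% CO2; dual luminescence; green/red ratio; MG132 control.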
Mito fusion yeast: qHTS Assay for Small Molecule Inhibitors of Mitochondrial Division or Activators of Mitochondrial Fusion | S. cerevisiae fusion-defective mutant growth rescue, CellTiterGlo 48 h | Potency, µM (series often up to 46.1 µM), inactives show at the highest dose growth rescue (activation), usual class: activators | 0.23% of 320,000 active | AID 485298, 2010; note: % of control where 0% means no effect; nearly all actives have a fitted effect of over 45% in size
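Luminescent cell viability in 1536-well qHTS format served as the measure of rescued growth in ts fusion-mutant S. cerevisiae cultured on non-fermentable YPEG for 48 hours at 37C.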
VP16 counter: VP16 counterscreen qHTS for inhibitors of ROR gamma transcriptional activity; Drosophila S2 Gal4-VP16 UAS-luciferase, luminescence, 20 h; Potency, µM (top dose mostly 53.6 µM), without a hit: at the highest dose activity, negative = inhibition, hits mostly inhibitors; 3.5% of 310,000 active;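 note: Gal4-VP16 expression switched on by copper sulfate through the metallothionein promoter; % is set by controls: 0 for no effect and ±100 for the full control effect; nearly all actives have a fitted effect of over 50% in size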
The depositor's hits bear a star; ? = inconclusive; . = not tested or not shown; [ ] = dose if it differs, or a comment. Unless noted, calls come from the whole dose curve; as a rule, active = well fitted curve in the direction sought with a large enough effect; inconclusive = small, poorly fitted or top-dose-only effect, or another doubt; inactive = no such curve, though single readings can be large; an effect the other way counts as inactive or inconclusive. Potency is the fitted concentration of half-maximal effect.

SMILES | RORg inh | uPA generation | a7 integrin act | BCR signal inh | Mito fusion yeast | VP16 counter
O=C(NCCCn1ccnc1)/C(=C/c1ccco1)NC(=O)c1ccco1 | 3% | 0% | ? | 0% | -4% | -2%
CCOC(=O)c1ccccc1NC1c2ccccc2C(=O)N1C1CCN(C(=O)OCC)CC1 (centres undefined) | 22% | 15% | -28% | ? | 35µM* | -12%
CCCCC1=CC2=C(c3ccco3)C(=O)C(C)(OC(=O)c3cccs3)C(=O)C2=CO1 (centres undefined) | -1% | . | . | . | . | -3%
C/C(=N\NC(N)=O)c1ccc(Cl)s1 | 17% | 1% | -11% | 9% | 0% | -4%
CS(=O)(=O)c1cnc2c(-c3ccc(F)cc3)cnn2c1N | 11µM* | -10% | 8% | 5% | 0% | -25%
O=C(NNC(=O)C1CC1c1ccccc1)Nc1ccccc1 (centres undefined) | 1% | 4% | 18% | ? | -1% | -3%
O=C(OCC(=O)c1ccc[nH]1)c1ccc(S(=O)(=O)C(F)F)cc1 | . | . | -9% | . | . | .
COc1cccc(/C=N/NC(=O)CNC(=O)c2ccco2)c1O | 1.6µM* | ? | -47% | -3% | 5% | 20µM*
O=C(Cn1nc(-c2ccccc2)c2ccccc2c1=O)NCCO | -1% | 9% | -14% | ? | -2% | 2%
CCCC(=O)NC(=S)Nc1ccccc1C(F)(F)F | 7.9µM* | 3% | 0% | . | -11% | ?
C[C@H]1CN(c2ccccc2)C(=O)[C@@H]1CC(=O)Nc1ccccc1 | . | . | -4% | . | . | .
NC(=O)c1ccsc1NC(=O)COC(=O)Cc1c[nH]c2ccccc12 | . | -2% | -15% | ? | -3% | .
N=c1oc2cc(O)ccc2cc1C(=O)Nc1ccc(F)cc1 | 11µM* | -19% | 15% | ? | 30% | 7.1µM*
COc1ccc(N2C(=O)/C(=C/c3ccc([N+](=O)[O-])cc3)N=C2C)c(OC)c1 | ? | -2% | -4% | -4% | -5% | 7.9µM*
Cc1ccc(C)c(NC(=O)CCC(=O)N/N=C/c2cc([N+](=O)[O-])ccc2O)c1 | 5.6µM* | -3% | -15% | ? | 5% | ?
Cc1cc(N/N=C/c2cccc([N+](=O)[O-])c2)nc(-n2nc(C)cc2C)n1 | 0.11µM* | 7% | -22% | -2% | -15% | 1µM*
CCCC(=O)N1CCN(c2nc3ccc(F)cc3s2)CC1 | . | . | . | 19% | . | .
Cc1ccc(CSC2=Nc3ccccc3C3=NC(CC(=O)NC4CCCCC4)C(=O)N23)cc1 (centres undefined) | . | . | . | 2% | . | .
COCCCNC(=S)NNC(=S)Nc1ccc(OC)cc1 | -1% | -4% | 22% | -3% | 2% | -1%
CC1=NN(C(=O)CCc2ccc3c(c2)OCO3)C(O)(C(F)(F)F)C1 (centres undefined) | 4.5µM* | 13% | 0% | 0% | 7% | 2.2µM*
Cc1cc2nc(CSc3ccc(Cl)cc3)cc(=O)n2[nH]1 | 11µM* | -8% | 3% | ? | -1% | ?
CN(C)c1nc(-c2ccccc2C(F)(F)F)nc2ccccc12 | -5% | . | . | . | . | -7%
CC[C@@]1(O)C(=O)COc2c1cc1n(c2=O)Cc2c-1nc1cccc(C(C)C)c1c2[Si](C)(C)C | -43% | . | . | . | . | ?
O=C(CN(Cc1ccccc1)S(=O)(=O)c1ccccc1)N/N=C/c1ccc2c(c1)OCO2 | 37% | 7% | -20% | ? | 10% | 0.89µM*
CC(=O)Nc1nc(NCc2ccccc2Cl)n(-c2ccccc2)n1 | -18% | 11% | -22% | -4% | -1% | -12%
SMILES | RORg inh | uPA generation | a7 integrin act | BCR signal inh | Mito fusion yeast | VP16 counter
CN1/C(=C/C=N/n2cnnc2)C(C)(C)c2ccccc21 | 23% | -10% | -50% | ? | 4% | 18µM*
CCN(c1ccccc1)S(=O)(=O)c1ccc(Cl)c(NC(=O)COC(=O)c2ccc(O)cc2)c1 | ? | -3% | -6% | 4% | 0% | ?
COc1ccc(/C=N/n2cnc3c([nH]c4ccc(F)cc43)c2=O)cc1CN1CCCC1 | -80% | -12% | -52% | 1% | -2% | 11µM*
CCOc1ccc(OCC)c(NC(=O)CSc2nc3ccccc3c(=O)n2C)c1 | -15% | -2% | -35% | 0% | -3% | 20µM*
NCC1CCCCC1CC(=O)O (centres undefined) | 6% | . | . | . | . | -4%
CC(C)CCC[C@@H](C)[C@H]1CC[C@H]2[C@@H]3CC=C4CC(O)CC[C@]4(C)[C@H]3CC[C@]12C (some centres undefined) | 5% | . | . | . | . | 3%
Cc1ccc(-c2csc(N3CCN(c4cc5c(cc4Cl)nc(C)n5CCN4CCCCC4)CC3)n2)cc1 | 11µM* | -3% | -30% | 4% | 1% | ?
O=C(COc1ccccc1)NNc1nc2ccccc2s1 | 5µM* | 5% | -19% | -8% | -4% | 11µM*
Cn1cccc1/C=N/NC(=O)c1ccccn1 | -4% | -10% | ? | ? | -1% | 1%
CC[C@@H]1/C=C(\C)C[C@H](C)C[C@H](OC)[C@H]2O[C@@](O)(C(=O)C(=O)N3CCCC[C@H]3C(=O)O[C@H](/C(C)=C/[C@@H]3CC[C@@H](O)[C@H](OC)C3)[C@H](C)[C@@H](O)CC1=O)[C@H](C)C[C@@H]2OC | 18% | . | . | . | . | ?
COc1ccc(NC(=O)CCn2cnnn2)cc1 | . | . | . | 21% | 2% | .
Cc1ccc(O)c(NC(=S)NC(=O)C(C)C)c1 | 11µM* | -1% | -6% | 0% | 4% | -1%
C/C(N)=C(/C#N)C(=O)CSc1nc2ccccc2c(=O)n1Cc1ccc(C)cc1 | 2.5µM* | -1% | -9% | -9% | -17% | 4µM*
N[C@H]1CONC1=O | . | -16% | . | . | -5% | .
Cc1cccc(C(=O)OCC(=O)NCCNC(=O)COC(=O)c2cccc(C)c2C)c1C | 13µM* | 18% | -1% | 1% | -1% | ?
CC(=O)Nc1sc2c(c1C#N)CCCC2 | 12% | -6% | 18% | . | 5% | ?
COc1ccc(OC)c(/C(O)=C/C(=O)C(=O)Nc2cc(C)cc(C)c2)c1 | 2.5µM* | -3% | 17% | ? | -1% | 18µM*
